An excerpt weighted towards active compounds, which were near 3% of everything screened.
SENP6 inh: blocks the human protease SENP6; Q9GZR1; hit rate 1.8% among 330,000; inhibition, % at 10 µM; Recombinant SENP6 catalytic domain, aminoluciferin luminescence;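 active = inhibition above about 50% at the single tested dose, limit read from the data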;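 also: plate controls were DMSO wells with enzyme for no effect and DMSO wells lacking enzyme for full effect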
PPC-1+TRAIL kill: compounds killing PPC-1 cancer cells with TRAIL present (potentiator screen, no TRAIL-free arm). cell killing (% activity), % at 4 µM or 5 µM. PPC-1 cells + TRAIL, ATPLite viability luminescence. hit rate 0.41% among 220,000;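 active = cell killing above 50% in the first pass at 4 µM, then a duplicate retest at 5 µM averaging 50% or more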;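 also: plate controls were cells with TRAIL plus DMSO for no effect and medium-only wells lacking cells for full effect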
SENP7 inh: SENP7 protease inhibition. recombinant SENP7, Z-RLRGG-aminoluciferin luminescence, 40 min. inhibition, % at 5 µM. hit rate 1.5% among 330,000. AID 434973;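 active = inhibition above about 50% at the single test dose, limit read from the data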;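 also: plate controls were DMSO with enzyme for no effect and no enzyme buffer wells for full effect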
Target sequence (Q9BQF6 706-1050 limits assumed): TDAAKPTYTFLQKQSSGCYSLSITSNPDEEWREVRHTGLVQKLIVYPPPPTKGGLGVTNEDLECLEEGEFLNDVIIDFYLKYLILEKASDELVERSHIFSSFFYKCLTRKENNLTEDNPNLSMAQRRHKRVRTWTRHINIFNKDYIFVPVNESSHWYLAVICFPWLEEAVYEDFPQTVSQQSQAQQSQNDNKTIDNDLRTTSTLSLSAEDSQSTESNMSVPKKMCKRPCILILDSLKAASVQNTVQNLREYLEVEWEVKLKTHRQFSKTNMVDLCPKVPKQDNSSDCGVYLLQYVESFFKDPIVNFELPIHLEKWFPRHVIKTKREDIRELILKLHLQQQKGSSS
SENP8 block-1: SENP8 (human) protease inhibition. recombinant SENP8, Nedd8 substrate fluorescence. inhibition, % at 20 µM. hit rate 0.64% among 360,000; in the data active = inhibition mostly above about 40%, no sharp cut-off; inactive = mostly below about 27%
Target sequence (Q96LD8 whole entry, looked up): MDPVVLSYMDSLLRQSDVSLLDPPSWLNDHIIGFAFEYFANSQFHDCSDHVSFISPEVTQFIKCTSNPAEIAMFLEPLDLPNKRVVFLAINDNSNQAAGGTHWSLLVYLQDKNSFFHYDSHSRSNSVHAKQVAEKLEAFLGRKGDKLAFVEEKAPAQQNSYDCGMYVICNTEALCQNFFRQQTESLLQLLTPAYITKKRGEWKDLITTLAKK
SENP8 block-2: blocks the human protease SENP8. Q96LD8. purified SENP8, Z-RLRGG-aminoluciferin cleavage, luminescence. inhibition, % at 10 µM. hit rate 1.2% among 330,000. AID 2540; in the data active = inhibition above about 50%
C8 TRAIL sens: sensitizes caspase-8 expressing cells to TRAIL. NB7+C8 cells + TRAIL, ATPlite viability luminescence. inhibition (viability loss, TRAIL sensitization), % at 10 µM. hit rate 1% among 360,000. AID 624354;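 active = compounds causing at least 50% loss of cell viability in the single-dose screen, relative to plate controls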
Numbers without * were called inactive; / = no result shown.

SMILES	SENP6 inh	PPC-1+TRAIL kill	SENP7 inh	SENP8 block-1	SENP8 block-2	C8 TRAIL sens
COc1cccc(C(=O)Nc2cc3c(cc2Cl)OCCCO3)c1	51*	19	40	6	34	40
CC1CCN(S(=O)(=O)c2ccc3c(c2)C(=NO)c2cc(S(=O)(=O)N4CCC(C)CC4)ccc2-3)CC1	-13	97*	4	-223	0	95*
CCSc1nnc(SCC(=O)Nc2cc(C)on2)s1	-6	/	-5	10	5	-3
CN1CC(c2ccccc2)C2(SC(=S)N(Cc3ccco3)C2=O)C12C(=O)Nc1ccccc12 (configuration not stated)	1	18	-12	8	-9	50*
Cc1cccc(C)c1NC(=O)C1CCN(S(C)(=O)=O)CC1	-9	/	-1	11	-13	51*
CCCS(=O)(=O)NC(=O)C1(C)CCCN(C(=O)c2ccc3c(c2)OCO3)C1 (configuration not stated)	/	/	/	4	/	-6
COc1ccc(NC(=O)NCC(C)CSc2ccc(C)cc2)c(OC)c1 (configuration not stated)	-12	/	-7	17	-7	-10
Cc1onc(C(=O)Nc2ccc(OC(F)(F)F)cc2)c1[N+](=O)[O-]	-6	/	6	4	1	8
O=C1c2ccc(Cl)cc2S(=O)(=O)c2cccc(C(=O)N3CCC(Cc4ccccc4)CC3)c21	-16	/	7	13	-3	93*
CC1(C)CC2CC(C)(CN2S(=O)(=O)c2ccc(F)cc2F)C1 (configuration not stated)	3	/	-5	12	11	-11
CC1CCN(CCNC(=O)c2ccc3c(=O)n(Cc4ccc(Cl)cc4)c(=S)[nH]c3c2)CC1	-5	/	-6	13	-9	69*
O=C(CSc1nnc(NC(=O)c2ccccc2)s1)NC1CCCC1	16	/	21	8	0	57*
COc1ccc(NC(=O)c2ccco2)c(NC(=O)c2ccc([N+](=O)[O-])cc2)c1	-11	/	-10	8	-7	11
COc1ccc(NC(=O)Nc2ccc(OC)cc2)cc1	-18	16	15	20	-4	0
Cc1ccc(N=Nc2ccc(O)c3ncccc23)cc1	/	14	/	43*	/	28
COC(=O)CCN1CCc2cc(N=Nc3ccc([N+](=O)[O-])cc3)ccc21	-23	14	80*	29	-22	23
COc1ccc(C(=O)O/N=C(\N)c2ccccc2Cl)cc1OC	-7	/	-1	17	-1	78*
O/C=c1\ccc2cccc3nc(C(F)(F)F)nc1c23	15	/	3	46*	15	3
O=C1C=C(O)c2[nH]c(=O)ccc2C1=O	/	/	/	64*	/	-12
O=C(NC(Cc1ccccc1)C(=O)NCCc1ccccn1)c1ccccc1 (configuration not stated)	-36	/	-9	15	2	-8
C#CCOCCOCCOCCNc1nc(N2CCN(C(=O)CCCCCCCCCCNC(=O)Cn3cc(C[C@@H](C)O)nn3)CC2)nc(N2CCN(C(=O)CCCCCCCCCCNC(=O)[C@@H]([C@H](C)CC)n3cc(CCCCCN)nn3)CC2)n1	-20	/	7	7	-15	93*
CCOc1ccc(NC(=O)c2cc3ccccc3cc2O)cc1	45	40	68*	-26	23	28
CCOC(=O)[C@]12CCC=C1N(Cc1ccco1)C(=O)[C@H](CC(=O)NCC1CCCCC1)C2	/	/	/	0	/	10
COCCCNC(=O)CCCCCNS(=O)(=O)c1ccc(Br)cc1	3	18	5	10	7	-10
O=C(CN1C(=O)NC(CCc2ccccc2)C1=O)Nc1cccc(Br)c1 (configuration not stated)	0	/	-4	7	-2	-17
SMILES	SENP6 inh	PPC-1+TRAIL kill	SENP7 inh	SENP8 block-1	SENP8 block-2	C8 TRAIL sens
COc1ccccc1N=Nc1ccc(O)c2ncccc12	65*	/	25	87*	47	27
COc1ccc(C(=O)Nc2cc(C)on2)c(OC)c1	-9	/	1	3	0	23
CCOC(=O)NC(=O)/C(C#N)=N\Nc1cccc(Cl)c1	-28	24	6	24	-10	12
COc1ccc(C(C(=O)NC2CCCCC2)N(C(=O)CCl)c2ccc(C)cc2)cc1 (configuration not stated)	-3	72*	3	18	3	95*
CCCc1nn(C)c(C(=O)Nc2cccc(Cl)c2)c1Cl	-1	51*	3	16	-1	-3
CC(C)(C)C1CCC(=NNC(=O)c2ccco2)CC1 (configuration not stated)	5	/	-5	9	-5	-4
CC(C)C[C@H]1CNC(=S)N1CC1CCCN1C[C@H](CC(C)C)N1C[C@H](CC(C)C)N(CCc2ccccc2)C1=S (some centres not stated)	/	/	/	11	/	1
CN(C(=O)CSc1cn(CC(=O)N2CCOCC2)c2ccccc12)c1ccccc1	0	/	3	8	-1	-1
CC1CCCCN1Cc1c(O)ccc2c(=O)c(-c3nc4ccccc4s3)c(N)oc12 (configuration not stated)	-5	27	-6	-368	-6	25
CCOC(=O)c1ccc(-c2ccc(C=O)o2)cc1	-6	-24	-5	-437	-21	-4
CCCn1c(Nc2nc3ccccc3n2C)nc2ccccc21	-11	7	-8	-293	-11	53*
COc1cc(C(=S)N2CCOCC2)ccc1OC(=O)/C=C/c1ccco1	-11	21	-10	12	-8	-9
S=c1nccc(-c2ccc3c(c2)CCO3)[nH]1	-1	17	6	-31	2	5
CCCCOC(=O)CCN1C(=O)/C(=C2\SC(=S)N(CCC(=O)OCCCC)C2=O)SC1=S	8	2	-10	11	-10	-11
COc1ccccc1NC(=O)Nc1ccc(C(=O)N2CCCCC2)cc1	96*	6	97*	11	91*	16
COc1ccc(OC)c(N/C=C/C(=O)c2ccc(OC)c(OC)c2)c1	11	/	-2	-198	-5	-4
C#CCOCCOCCOCCNc1nc(N2CCN(C(=O)CCCCCCCCCCNC(=O)[C@H](CCCCN)n3cc(C[C@@H](C)CC)nn3)CC2)nc(N2CCN(C(=O)CCCCCCCCCCNC(=O)[C@H](CCCCN)n3cc(C[C@@H](C)CC)nn3)CC2)n1	/	/	/	12	/	95*
NC(=S)N=Nc1c(O)n(CCCl)c2ccc(Br)cc12	-26	-3	-4	50*	-5	28
CC1=NN(c2ccccc2)C(=O)/C1=C\c1cc(C)n(-c2cccnc2)c1C	-6	1	-4	42*	3	-9
CCc1nnc(NC(=O)CSc2nc(C)c3c(c2C#N)CCCC3)s1	-17	57*	1	-314	-9	66*
CC1CC(C)CN(C(=O)C2CCN(S(=O)(=O)c3cccc4cccnc34)CC2)C1 (configuration not stated)	4	/	-3	4	6	13
C=CCOn1c(C)c(C(C)=O)c2c3no[n+]([O-])c3ccc21	-10	12	-1	15	2	60*
CC(C)(C)c1ccc(C(=O)Nc2cccc(-n3cnnn3)c2)cc1	-9	/	-14	11	-5	71*
CCCCCCCCOC(=O)c1c(CSC(=N)N)n(C)c2cc(Br)c(OC(C)=O)cc12	-14	-2	0	9	4	92*
C=C(C)C1CC=C(C)/C(=N\NC(=O)CNc2cccc3ccccc23)C1 (configuration not stated)	60*	5	12	-369	42	13
C[n+]1c(-c2ccccc2)cc2c(=Cc3ccccc3)c3ccccc3n21	/	/	/	-248	/	81*

Source: PubChem BioAssay (Sanford-Burnham Center for Chemical Genomics)
